Shown are actives, neighbours in structure and some others; about 3.5% of the full set was active somewhere.
MITF inh: inhibitors of human MITF; inhibition, % at 2.6 µM; AlphaScreen MITF homodimerization, bead proximity signal; O75030; hit rate 0.91% among 650,000; in the data active = inhibition above about 50%
GPR151 activ: activates the human receptor GPR151; PathHunter beta-arrestin GPR151 cells, luminescence; AID 1508602; Q8TDV0; hit rate 1% among 650,000; activation, % at 11.2 µM; in the data active = activation above about 4.9%
FBW7 activator: activators of human E3 ligase FBW7. AlphaScreen FBW7–phospho-cyclin E peptide binding, activator screen. hit rate 0.13% among 650,000. normalized activity (activation), % at 26.1 µM; in the data active = normalized activity above about 1.9%;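 also: purified mutant Fbw7 with reduced substrate affinity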
Target sequence (Q969H0 whole entry, looked up): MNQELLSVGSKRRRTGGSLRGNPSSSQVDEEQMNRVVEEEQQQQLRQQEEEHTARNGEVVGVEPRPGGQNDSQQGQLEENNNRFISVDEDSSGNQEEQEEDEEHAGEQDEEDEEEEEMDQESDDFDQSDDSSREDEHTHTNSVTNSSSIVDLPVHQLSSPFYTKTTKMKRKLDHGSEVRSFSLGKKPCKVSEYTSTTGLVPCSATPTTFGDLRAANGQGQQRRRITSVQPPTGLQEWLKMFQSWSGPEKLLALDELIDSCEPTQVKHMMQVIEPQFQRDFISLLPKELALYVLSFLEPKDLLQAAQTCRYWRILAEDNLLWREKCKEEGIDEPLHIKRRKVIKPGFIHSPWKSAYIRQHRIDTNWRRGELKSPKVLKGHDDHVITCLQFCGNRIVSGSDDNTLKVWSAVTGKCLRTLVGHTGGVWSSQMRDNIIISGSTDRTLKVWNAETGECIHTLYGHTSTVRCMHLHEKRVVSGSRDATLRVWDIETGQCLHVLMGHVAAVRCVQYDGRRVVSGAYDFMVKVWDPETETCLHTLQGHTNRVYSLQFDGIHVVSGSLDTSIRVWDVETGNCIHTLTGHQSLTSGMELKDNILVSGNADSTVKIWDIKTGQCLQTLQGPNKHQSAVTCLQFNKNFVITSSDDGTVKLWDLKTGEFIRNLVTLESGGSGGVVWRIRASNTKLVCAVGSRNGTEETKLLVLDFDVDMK
TEAD-YAP block: TEAD-YAP interaction inhibition; HEK-TIYL cells, TEAD-Gal4/YAP UAS-luciferase luminescence; inhibition, % at 9.12 µM; hit rate 1.4% among 640,000; in the data active = inhibition above about 32%
MITF inh conf: confirmation of human MITF inhibitors | AlphaScreen MITF homodimerization, biotin/His-MITF beads | hit rate 16% among 4,700 | AID 1259372 | shares compounds with MITF inh | inhibition, % at 2.6 µM;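 active = inhibition above a cutoff derived from the DMSO control wells, cut at about 28% in these data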;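 also: inhibitors lower the bead chemiluminescence by keeping MITF from dimerizing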
AS interf ctr: counter-screen: compounds optically interfering with AlphaScreen; shares compounds with MITF inh; LysRS AlphaScreen counterscreen, signal interference, triplicate; inhibition, % at 2.6 µM; hit rate 7.6% among 4,700; AID 1259376;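 active = inhibition above a cutoff derived from the DMSO control wells, cut at about 30% in these data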
Each line names hits and unclear results; the compound was inactive in the other large screens (follow-up assays come after a bar, where shown).

COC(=O)C(C(=O)OC)C(C(=O)OC)(C(=O)OC)C(C(=O)OC)C(=O)OC	none
COc1cccc(C(=O)COC(=O)CCCC(=O)Nc2ccc([N+](=O)[O-])cc2)c1	MITF inh 62 | MITF inh conf inactive | AS interf ctr inactive
O=C(CCN1C(=O)c2ccc([N+](=O)[O-])cc2C1=O)Nc1cc(Cl)ccc1O	none
Clc1ccc(-c2csc3ncnc(NCCCN4CCOCC4)c23)cc1	MITF inh 96 | MITF inh conf inactive | AS interf ctr inactive
CCSc1ccc(-c2ccccn2)nn1	MITF inh 82.4 | MITF inh conf 76.1 | AS interf ctr 96.5
CCOc1cc2c(cc1/C=C1/NC(=O)NC1=O)OCO2	none
COc1ccc(NS(=O)(=O)c2cc(Br)cnc2N)cc1OC	none
CCCc1nnc(NC(=O)CN2C(=O)C3C4C=CC(C4)C3C2=O)s1 (configuration not stated)	MITF inh 58 | MITF inh conf inactive | AS interf ctr inactive
CCN1C(=O)/C(=C/c2ccc(C(=O)OC)cc2)NC1=S	none
Cc1ccc(C(=O)N/C(=C\c2ccco2)C(=O)NCCCn2ccnc2)cc1	MITF inh 74 | MITF inh conf 38 | AS interf ctr 53
C/C=C/c1ccc(OCCN2CC(C)OC(C)C2)c(OC)c1 (configuration not stated)	MITF inh 64.3 | MITF inh conf inactive | AS interf ctr inactive
O=C(Nc1cnn(C23CC4CC(CC(C4)C2)C3)c1)c1cnn2cc(Br)cnc12	none
CCOC(=O)c1csc2c1CCC(Br)(Br)C2=O	none
CN(C)CCN(C)Cc1ccc(-c2ccccc2)cc1	MITF inh 52 | MITF inh conf inactive | AS interf ctr inactive
CS(=O)(=O)c1ccc(-c2ccnc(Nc3ccc(-n4ccnn4)cc3)n2)cc1	none
CCOc1ccc(C(F)(F)F)cc1NS(=O)(=O)c1ccc2c(c1)n(C)c(=O)n2C	none
CN(C)c1cccc(Nc2ccnc3c(-c4ccsc4)cnn23)c1	none
COc1ccc(CN2CCN(Cc3ccncc3)CC2)cc1	MITF inh 57 | MITF inh conf inactive | AS interf ctr inactive
COc1cccc(NC(=O)c2sc3ncnc(N(C)c4ccccc4)c3c2C)c1	none
NC1=NC(=O)C(CC(=O)Nc2ccccc2OC(F)F)S1 (configuration not stated)	none
O=C(N/N=C/c1ccc(O)cc1O)c1ccc(O)cc1	none
CCN1CCN(CC(=O)N/N=C/c2ccc(Cl)c(Cl)c2)CC1	MITF inh 67.8 | MITF inh conf inactive | AS interf ctr inactive
CCOC(=O)CCC(=O)N1CCC(Cn2cnc3ccccc32)CC1	MITF inh 59 | MITF inh conf inactive | AS interf ctr inactive
O=C(Cn1cc2c(n1)CCCC2)N1CCCCC1	none
CCOC(=O)c1ccoc1CN1CCN(c2cccc(C)c2C)CC1	none
CC1=CC(C)(C)NC(=S)N1c1cc(Cl)cc(Cl)c1	MITF inh 58.4 | MITF inh conf inactive | AS interf ctr inactive
Cc1[nH]c2ccccc2c1/C=N/NC(=O)c1ccc(O)cc1O	none
COc1cccc(-n2c(SCC(=O)Nc3ccccc3OC)nnc2-c2cccnc2)c1	none
CCCCN(CCCC)S(=O)(=O)c1ccc(C(=O)Nc2sc3c(c2C(=O)OCC)CCN(C(C)C)C3)cc1	none
Nc1ccccc1C(=O)Nc1c(Cl)cccc1Cl	none
COC(=O)c1ccc(C2C3=C(CC(c4ccc(OC)cc4)CC3=O)Nc3ccccc3N2C(=O)C(F)(F)F)cc1 (configuration not stated)	none
COc1cc(CN2CCN(C(=O)c3ccncc3)CC2)cc(OC)c1OC	MITF inh 72 | MITF inh conf inactive | AS interf ctr inactive
c1ccc(C2CCC(N3CCN(Cc4ccco4)CC3)CC2)cc1 (configuration not stated)	MITF inh 66.6 | MITF inh conf inactive | AS interf ctr inactive
CC(C)(C)c1csc(CN2CCN(CC(=O)Nc3ccc4c(c3)OCO4)CC2)n1	MITF inh 79 | MITF inh conf inactive | AS interf ctr inactive
COc1ccccc1-c1ccc(=O)n(CC(=O)NCc2ccccc2)n1	none
N/C(=N\N=C(/N)c1ccccn1)c1ccccn1	MITF inh 107, TEAD-YAP block 61 | MITF inh conf 100 | AS interf ctr 100
O=C(CSc1ccc(-c2ccccn2)nn1)c1ccccc1	MITF inh 53 | MITF inh conf 88 | AS interf ctr 100
COc1cc(CN2CCN(Cc3cccc(OC)c3OC)CC2)c([N+](=O)[O-])cc1OC	MITF inh 52 | MITF inh conf inactive | AS interf ctr inactive
Cc1cncc2cccc(NC3CCN(C(=O)[C@H](C)O)CC3)c12	none

Source: PubChem (The Scripps Research Institute Molecular Screening Center)
